The campaign covered roughly 3,600 compounds. About 900 (25%) were called active. No rule for the calls is given here. Only a sample is shown. Entries with a potency or affinity are not part of this list.

This assay deals with Protein Tat (Human immunodeficiency virus type 1 group M subtype B (isolate HXB2)) (UniProt P04608). The experiment in a line: inhibitors of Tat binding to TAR RNA, dose response, counter-screen for Vif-APOBEC3G degradation inhibitor project, biochemical, fluorescence polarization, FAM-labeled TAR RNA (AID 1117361). As to conditions: outcome: dose series up to 100 µM unless noted; series mostly up to 100 µM. Background: Counterscreens check selectivity or assay interference.
`Cc1ccc(-n2c(SCC(=O)NCc3ccco3)nc3c([nH]c4ccccc43)c2=O)cc1`: the call was inactive.

With `CC1CCc2c(sc3ncn4c(SCC(=O)NCc5ccco5)nnc4c23)C1` (centres undefined), the molecule was called inactive.

On to `CCn1c(Cc2c(C)[nH]c3ccccc23)n[nH]c1=S`, for which the result was inactive.

Turning to `COc1ccc(-c2noc(Cc3cccs3)n2)cc1`, the molecule was classed as inactive.

On to `O=C(/C=C/c1ccc(O)c(O)c1)c1ccc(S(=O)(=O)N2CCCCCC2)cc1`, for which the result was inactive.

Turning to `CCCNS(=O)(=O)c1ccc(NC(=O)c2ccccn2)cc1`, the molecule was classed as inactive.

Regarding `CC(C)(C)c1ccc(C(=O)Oc2ccc3c(c2)OCC3=O)cc1`, the molecule was called inactive.

For `O=C1/C(=C\c2ccco2)CCC/C1=C\c1ccco1`, the molecule was classed as inactive.

Take `C=CCNC(=S)NNC(=O)c1ccccc1`: the call was inactive.

In the case of `COc1ccc(N/N=C(\C#N)C(=N)SCc2ccccc2)cc1`, the call was inactive.

As for `CC1(C)Cc2cccc(OCC(O)CN3CCN(c4ccccn4)CC3)c2O1` (centres undefined), the call was inactive.

Consider `O=C1CNC(=O)/C1=C/c1ccc(Br)cc1`, for which the result was inactive.

In the case of `CC1CC(C)CN(C(=O)COC(=O)CNS(=O)(=O)/C=C/c2ccccc2)C1` (centres undefined), the call was inactive.

Regarding `CCS(=O)(=O)N1CCN(C(=O)c2cccc3ccccc23)CC1`, the outcome was inactive.

On to `CN(C)CCCNC(NC(=O)c1cccs1)C(Cl)(Cl)Cl` (centres undefined), for which the molecule was called inactive.

In the case of `Cc1nc2c3ccccc3n(CC(=O)c3ccc(F)cc3)c(=O)n2n1`, the result was inactive.

On to `O=C(NC(=S)N1CCN(c2c(Cl)cccc2[N+](=O)[O-])CC1)c1cccs1`, for which the call was inactive.

`COc1cc2c(cc1NC(=O)CC1SC(N3CCCC3)=NC1=O)oc1ccccc12` (centres undefined): the molecule was classed as inactive.

Regarding `O=S(=O)(c1ccc2nc(-c3ccco3)c(-c3ccco3)nc2c1)N1CCOCC1`, the molecule was classed as inactive.

On to `COc1ccc(N2CCN(C(=O)c3ccc(C)c(Cl)c3)CC2)cc1`, for which the outcome was inactive.

`COc1ccc(C(=O)Nc2cccc(C(=O)N3CCN(C)CC3)c2)cc1`: the outcome was inactive.

Consider `COc1ccc2nc(N3CCN(C(=O)c4ccc5ncsc5c4)CC3)sc2c1`, for which the molecule was called inactive.

As for `O=S(=O)(c1ccc(F)cc1)N(CCO)CC(O)Cn1c2ccccc2c2ccccc21` (centres undefined), the call was inactive.

`Cc1c(C(=O)N2CCN(c3ccc(F)cc3)CC2)sc2nc(-c3ccccc3)cn12`: the molecule was classed as inactive.

`CCS(=O)(=O)n1nc(-c2ccc(Cl)cc2)nc1SC`: the outcome was inactive.

Consider `Cn1c(C(=O)NCCN2CCOCC2)cc2c(=O)n(C)c3ccccc3c21`, for which the molecule was classed as inactive.

As for `COc1ccc(CNC(=O)Cn2nc(C(F)(F)F)c3c2CCC3)cc1`, the molecule was called inactive.

For the molecule `Cc1sc(NC(=O)c2ccccc2)c(C(=O)NCCN(C)C)c1C`, the molecule was called inactive.

Take `CC1COCC(C)N1C1=C(Cl)C(=O)c2ccccc2C1=O` (centres undefined): the molecule was classed as inactive.

For the molecule `NC(=O)C1CCN(C2=C(Cl)C(=O)c3ccccc3C2=O)CC1`, the result was inactive.

Regarding `CCc1cc2c(=O)n(-c3ccc(C)cc3)cnc2s1`, the molecule was classed as inactive.

`COc1ccc(CCNS(=O)(=O)c2ccc3c(c2)CCN3C(=O)CCC(=O)O)cc1OC`: the call was inactive.

In the case of `COc1ccc(C2C(C(=O)NCCN(C)C)c3ccccc3C(=O)N2C)cc1OC` (centres undefined), the molecule was classed as inactive.

As for `CCCCN(CCCC)S(=O)(=O)c1ccc(NC(=O)c2cccs2)cc1`, the result was inactive.

For the molecule `[O-][n+]1onc2c1CCc1c-2nc(-c2ccccc2)n1OCc1ccccc1`, the result was inactive.

Regarding `CCN(CCCNC(=O)C1CCCN(S(=O)(=O)CC)C1)c1cccc(C)c1` (centres undefined), the outcome was inactive.

`O=C(c1ccc2c(c1)OCCO2)C1CCN(C(=O)c2ccc(F)cc2)CC1`: the result was inactive.

As to `CCc1ccccc1NC(=S)N(Cc1ccc(OC)cc1)CC1CCC(C(=O)O)CC1` (centres undefined), the molecule was called inactive.

With `CCn1cc(C(=O)NCc2ccc3c(c2)OCO3)c2cc(OC)c(OC)cc2c1=O`, the result was inactive.

Take `Cc1ccc(C(=O)C2C(c3cccs3)NC(=O)NC2(O)C(F)(F)F)cc1` (centres undefined): the call was inactive.

Turning to `CCOC(=O)C1=C(CN2CCN(c3ccc(F)cc3)CC2)NC(=O)NC1c1cccs1` (centres undefined), the call was inactive.

As to `Cn1cccc1C(=O)NC(=O)COC(=O)CC12CC3CC(CC(Br)(C3)C1)C2`, the result was inactive.

`O=C(Cc1ccccc1)Nc1scc(-c2ccccc2)c1C(=O)N1CCOCC1`: the molecule was called inactive.

For `CC1=C(C(=O)OCC(Cl)(Cl)Cl)N2C(=O)C(NC(=O)Cc3ccccc3)C2SC1` (centres undefined), the molecule was called inactive.

Consider `CC(=O)[C@@]1(O)CC[C@H]2[C@@H]3CCC4=CC(=O)CC[C@]4(C)[C@H]3CC[C@@]21C`, for which the molecule was classed as inactive.

For the molecule `Cc1sc(-c2ccncc2)nc1OC(=O)c1ccccc1`, the outcome was inactive.

For the molecule `COc1ccc(S(=O)(=O)NC2CC(C)(C)NC(C)(C)C2)c(C)c1C`, the result was inactive.

For `Cc1sc2nc(C)n(/N=C/c3ccccc3O)c(=O)c2c1C`, the molecule was called inactive.

For `C=CCNC(=O)c1cc(=O)c2ccccc2o1`, the call was inactive.

In the case of `Cc1nn(-c2ccc(Cl)cc2)c2[nH]c(=O)c(CNCc3ccc4c(c3)OCO4)cc12`, the molecule was called inactive.

Consider `O=c1oc(/C=C/c2ccccc2)nc2sc3c(c12)CCC3`, for which the call was inactive.

Take `O=[N+]([O-])c1cc(C(F)(F)F)ccc1N1CCN(S(=O)(=O)c2ccc3ccccc3c2)CC1`: the call was inactive.

Turning to `COC(=O)C1=C(Nc2ccc(OC)cc2)C=C(C)C(C(=O)OC)C1c1ccc(C)cc1` (centres undefined), the call was inactive.

Turning to `CC1(C)CC(NS(=O)(=O)c2ccccc2)CC(C)(C)N1`, the result was inactive.

With `CC1(C)C2CCC1(C)C(NC1=NCCC1)C2` (centres undefined), the result was inactive.

In the case of `CCCN(CCC)C(=O)c1cc(-c2ccc3c(c2)OCO3)nc2ccccc12`, the call was inactive.

Consider `CC(=NCc1ccc2c(c1)OCO2)C1=C(O)c2ccccc2C1=O`, for which the molecule was classed as inactive.

Consider `CC(OC(=O)CC1CCCC1)C(=O)Nc1ccc(Cl)cn1` (centres undefined), for which the outcome was inactive.

For `Nn1c(SCC(=O)NC2CCCc3ccccc32)nnc1-c1cccs1` (centres undefined), the molecule was classed as inactive.

Regarding `COc1ccccc1CNS(=O)(=O)c1cccc(S(=O)(=O)N2CCOCC2)c1`, the outcome was inactive.

For the molecule `COC(=O)C1C2CCC(C2)C1C(=O)OCC(=O)c1ccc(C)cc1` (centres undefined), the molecule was called inactive.

For the molecule `CC(C)CC(=O)N(c1ccc(F)cc1)C1C=CS(=O)(=O)C1` (centres undefined), the call was inactive.

Regarding `O=C(CCl)N1N=C(c2ccco2)CC1c1ccco1` (centres undefined), the molecule was called inactive.

With `Cc1cc(C)cc(NC(=S)NC(=O)CCN2C(=O)c3ccccc3C2=O)c1`, the molecule was called inactive.

With `CCCCOc1cccc(C(=O)NC(=S)Nc2ccc(Cl)c(C(=O)O)c2)c1`, the result was inactive.

Consider `CCc1ccc(-c2cc(C(=O)Nc3ccc(S(=O)(=O)NC(C)=O)cc3)c3ccccc3n2)cc1`, for which the call was inactive.

With `COC(=O)c1ccc(C)c(NS(=O)(=O)c2ccc(NC(C)=O)cc2)c1`, the result was inactive.

Take `COc1ccc(N2CCN(c3nc4ccccc4nc3NS(=O)(=O)c3ccccc3)CC2)cc1`: the molecule was classed as inactive.

As to `CC(=O)Nc1ccc(S(=O)(=O)Nc2cccc(-c3nc4ccccc4o3)c2)cc1`, the call was inactive.
